From the supplement of paper PMC10849652
Targets with a hit are over-represented here; the source holds about 8,800 in all. About 0.5% of all pairs of compound and target were hits.

What was measured:
Assay in all cases: log2 fold change, soluble protein after heating vs DMSO (PISA); higher = thermal stabilisation; K562 lysate, 10 uM; active = over 0.2 and 3.5 SD of the protein, either way, in both replicates (recomputed)
[1] = compound: CCCS(=O)(=O)Nc1ccc(F)c(C(=O)c2c[nH]c3ncc(-c4ccc(Cl)cc4)cc23)c1F [vemurafenib]
Procedure, shortened: (§1)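 Values give the log-two fold change in thermal stability against solvent controls, from duplicates. Crude K562 extract at 1 mg/mL protein, made by dounce homogenisation in PBS pH 7.4 with 1 mM MgCl2, was treated with 10 μM compound for 30 min. After 3 min heating across 48°C-58°C, aliquots were pooled, adjusted to 0.5% NP-40 at 4°C and centrifuged at 21,000xg for 90 min. The supernatant was measured by TMTpro 16plex LC-MS/MS with channel sums equalised.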

[2] = compound: CCCS(=O)(=O)Nc1ccc(F)c(C(=O)c2c[nH]c3ncc(Cl)cc23)c1F
Procedure, shortened: as §1

[3] = compound: CCN(CCCOc1ccc2c(Nc3cc(CC(=O)Nc4cccc(F)c4)[nH]n3)ncnc2c1)CCOP(=O)(O)O [barasertib]
Procedure, shortened: as §1

[4] = compound: CC[C@@H]1C(=O)N(C)c2cnc(Nc3ccc(C(=O)NC4CCN(C)CC4)cc3OC)nc2N1C1CCCC1
Procedure, shortened: as §1

[5] = compound: CC[C@@H]1C(=O)N(C)c2cnc(Nc3ccc(C(=O)N[C@H]4CC[C@H](N5CCN(CC6CC6)CC5)CC4)cc3OC)nc2N1C(C)C [volasertib]
Procedure, shortened: as §1

[6] = compound: CCn1c(C(=O)N(C2CC2)C2CC2)cc2c3c(ncn3C)c(Nc3cc(C)n(C)n3)nc21
Procedure, shortened: as §1

[7] = compound: CCn1cc(-c2ccnc3[nH]c(-c4cccc(CN(C)C)c4)cc23)c(-c2ccc(NC(=O)N(C)C)cc2)n1
Procedure, shortened: as §1

[8] = compound: CN1CCC(CNc2ccc3ncc(-c4cccc(OC(F)(F)F)c4)n3n2)CC1
Procedure, shortened: as §1

[9] = compound: CN1CCN(CCOc2cc(OC3CCOCC3)c3c(Nc4c(Cl)ccc5c4OCO5)ncnc3c2)CC1 [saracatinib]
Procedure, shortened: as §1

[10] = compound: CN1CCN(c2nc(C3=C(c4c[nH]c5ccccc45)C(=O)NC3=O)c3ccccc3n2)CC1 [sotrastaurin]
Procedure, shortened: as §1

[11] = compound: CN1CC[C@H](c2c(O)cc(O)c3c(=O)cc(-c4ccccc4Cl)oc23)[C@H](O)C1 [alvocidib]
Procedure, shortened: as §1

[12] = compound: CN1CCc2c(c3ccccc3n2Cc2ccc(C(=O)NO)cc2)C1 [Tubastatin A]
Procedure, shortened: as §1

[13] = compound: CNC(=O)C1=CC=CC=C1NC2=NC(=NC=C2Cl)NC3=C(C=C(C=C3)N4CCOCC4)OC
Procedure, shortened: as §1

[14] = compound: CNC(=O)c1ccc(Nc2ncc(C(F)(F)F)c(NCc3nccnc3N(C)S(C)(=O)=O)n2)cc1 [defactinib]
Procedure, shortened: as §1

[15] = compound: CNc1nc(-c2ccc3c(N)n[nH]c3c2)cc(N2C[C@@H](C(=O)NC3CCCCC3)CC[C@H]2C)n1
Procedure, shortened: as §1

[16] = compound: COC(=O)N[C@@H](C)CNc1nccc(-c2cn(C(C)C)nc2-c2cc(Cl)cc(NS(C)(=O)=O)c2F)n1 [encorafenib]
Procedure, shortened: as §1

[17] = compound: COC(=O)[C@H](CCSC)NC(=O)C1=C(C=C(C=C1)NC[C@H](CS)N)C2=CC=CC=C2
Procedure, shortened: as §1

[18] = compound: COc1cc(Nc2ncc3c(n2)-c2ccc(Cl)cc2C(c2c(F)cccc2OC)=NC3)ccc1C(=O)O [alisertib]
Procedure, shortened: as §1

[19] = compound: COc1cc2nc(-c3cc(F)ccc3O)nc(N[C@@H]3CNC[C@H]3C(C)(C)O)c2cc1OC
Procedure, shortened: as §1

[20] = compound: COc1cc2ncnc(Nc3ccc(F)c(Cl)c3)c2cc1OCCCN1CCOCC1 [gefitinib]
Procedure, shortened: as §1

Measured: log2 fold change

SCO2 (UniProt O43819)
UniProt O43819, sequence (O43819 whole entry, looked up): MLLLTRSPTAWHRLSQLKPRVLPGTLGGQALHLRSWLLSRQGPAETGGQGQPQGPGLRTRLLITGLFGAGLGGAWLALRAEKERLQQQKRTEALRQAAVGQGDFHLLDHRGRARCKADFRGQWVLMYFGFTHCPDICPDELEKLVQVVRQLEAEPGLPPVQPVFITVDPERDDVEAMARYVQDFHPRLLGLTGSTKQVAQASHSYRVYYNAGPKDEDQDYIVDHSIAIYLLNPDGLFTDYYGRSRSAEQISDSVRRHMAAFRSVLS
inactive: [1] -0.064 | [2] 0.054 | [3] 0.019 | [4] -0.075 | [5] -0.028 | [6] -0.087 | [7] -0.235 | [8] 0.076 | [9] -0.046 | [10] 0.003 | [11] -0.009 | [12] 0.039 | [13] 0.073 | [14] 0.008 | [15] -0.007 | [16] 0.027 | [18] -0.115 | [19] 0.046 | [20] 0.114
active: [17] -0.607

RBM5 (UniProt P52756)
UniProt P52756, sequence (P52756 whole entry, looked up): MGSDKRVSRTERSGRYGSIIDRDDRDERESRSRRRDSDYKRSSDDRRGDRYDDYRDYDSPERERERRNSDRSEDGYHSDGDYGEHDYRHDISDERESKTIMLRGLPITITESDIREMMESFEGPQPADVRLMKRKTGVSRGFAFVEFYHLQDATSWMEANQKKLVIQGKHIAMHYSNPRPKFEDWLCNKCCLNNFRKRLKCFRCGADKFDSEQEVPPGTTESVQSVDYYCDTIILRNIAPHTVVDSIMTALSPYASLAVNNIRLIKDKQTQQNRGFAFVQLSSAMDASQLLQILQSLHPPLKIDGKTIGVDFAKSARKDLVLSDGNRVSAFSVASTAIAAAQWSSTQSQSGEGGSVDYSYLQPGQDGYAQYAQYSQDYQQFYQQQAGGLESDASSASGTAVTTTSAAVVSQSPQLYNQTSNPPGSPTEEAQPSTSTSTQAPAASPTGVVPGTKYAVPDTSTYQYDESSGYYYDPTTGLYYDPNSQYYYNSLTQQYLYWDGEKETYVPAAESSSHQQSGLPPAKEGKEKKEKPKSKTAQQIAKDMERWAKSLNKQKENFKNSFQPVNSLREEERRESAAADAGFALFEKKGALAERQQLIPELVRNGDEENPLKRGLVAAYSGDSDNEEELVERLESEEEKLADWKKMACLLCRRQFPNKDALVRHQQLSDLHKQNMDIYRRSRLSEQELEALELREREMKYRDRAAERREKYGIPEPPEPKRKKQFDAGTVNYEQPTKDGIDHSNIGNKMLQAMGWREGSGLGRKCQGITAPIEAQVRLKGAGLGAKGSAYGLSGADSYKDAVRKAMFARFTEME
inactive: [1] -0.021 | [2] -0.018 | [3] 0.087 | [4] 0.013 | [5] -0.277 | [6] 0.064 | [7] 0.048 | [8] -0.012 | [9] -0.039 | [10] -0.03 | [11] -0.226 | [12] -0.059 | [13] 0.021 | [14] 0.01 | [15] 0.028 | [16] 0.044 | [17] 0.134 | [18] -0.035 | [19] 0.182 | [20] 0.18

RBSN (UniProt Q9H1K0)
inactive: [1] 0.051 | [2] 0.01 | [3] 0.023 | [4] 0.035 | [5] -0.087 | [6] 0.006 | [7] -0.075 | [8] 0.038 | [9] 0.023 | [10] -0.019 | [11] -0.031 | [12] 0.005 | [13] -0.047 | [14] 0.015 | [15] -0.014 | [16] 0.089 | [17] -0.048 | [18] 0.019 | [19] 0.015 | [20] 0.059

RPN2 (UniProt P04844)
UniProt P04844, sequence (P04844 whole entry, looked up): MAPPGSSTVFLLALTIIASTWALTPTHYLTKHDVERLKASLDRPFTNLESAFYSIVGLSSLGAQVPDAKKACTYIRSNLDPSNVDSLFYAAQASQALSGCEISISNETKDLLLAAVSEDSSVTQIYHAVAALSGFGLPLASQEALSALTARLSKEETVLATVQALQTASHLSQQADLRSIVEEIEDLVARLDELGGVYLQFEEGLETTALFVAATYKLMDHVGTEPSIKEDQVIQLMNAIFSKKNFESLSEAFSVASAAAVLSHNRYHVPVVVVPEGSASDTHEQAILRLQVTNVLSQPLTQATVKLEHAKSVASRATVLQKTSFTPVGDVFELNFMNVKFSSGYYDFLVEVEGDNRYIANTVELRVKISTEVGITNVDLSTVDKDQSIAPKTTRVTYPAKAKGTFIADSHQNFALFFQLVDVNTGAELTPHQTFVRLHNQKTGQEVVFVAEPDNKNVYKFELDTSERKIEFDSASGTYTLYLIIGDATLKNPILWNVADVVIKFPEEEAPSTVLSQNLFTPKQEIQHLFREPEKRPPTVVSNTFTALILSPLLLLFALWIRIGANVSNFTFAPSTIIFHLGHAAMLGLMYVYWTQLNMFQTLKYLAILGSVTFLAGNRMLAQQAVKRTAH
inactive: [1] 0.009 | [2] 0.008 | [3] 0.019 | [4] 0 | [5] 0.003 | [6] -0.003 | [7] -0.084 | [8] 0.033 | [9] 0.008 | [10] 0.008 | [11] -0.024 | [12] 0.001 | [13] -0.024 | [14] -0.006 | [15] -0.01 | [16] 0.041 | [17] -0.031 | [18] -0.008 | [19] -0.03 | [20] 0.011

RAB21 (UniProt Q9UL25)
UniProt Q9UL25, sequence (Q9UL25 whole entry, looked up): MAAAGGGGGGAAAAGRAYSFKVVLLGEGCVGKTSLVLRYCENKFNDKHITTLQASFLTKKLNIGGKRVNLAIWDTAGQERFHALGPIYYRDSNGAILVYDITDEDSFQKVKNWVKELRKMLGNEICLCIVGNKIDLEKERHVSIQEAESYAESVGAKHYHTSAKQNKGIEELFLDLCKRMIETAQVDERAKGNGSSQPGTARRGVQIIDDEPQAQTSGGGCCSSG
active: [7] 0.262
inactive: [1] -0.038 | [2] -0.005 | [3] 0.041 | [4] 0.005 | [5] -0.006 | [6] 0.008 | [8] -0.06 | [9] 0.029 | [10] -0.021 | [11] 0.069 | [12] 0.034 | [13] 0.048 | [14] -0.025 | [15] 0.026 | [16] 0.005 | [17] -0.072 | [18] 0.015 | [19] 0.013 | [20] 0.003

RPS18 (UniProt P62269)
active: [7] -0.219
inactive: [1] 0.006 | [2] 0.022 | [3] -0.007 | [4] -0.014 | [5] 0.018 | [6] 0.009 | [8] 0.063 | [9] 0.002 | [10] 0 | [11] -0.057 | [12] 0.04 | [13] -0.021 | [14] 0.016 | [15] 0.025 | [16] -0.022 | [17] 0.054 | [18] 0.013 | [19] 0.001 | [20] -0.032

RBBP7 isoform 2 (UniProt Q16576)
UniProt Q16576, sequence (Q16576 whole entry, looked up): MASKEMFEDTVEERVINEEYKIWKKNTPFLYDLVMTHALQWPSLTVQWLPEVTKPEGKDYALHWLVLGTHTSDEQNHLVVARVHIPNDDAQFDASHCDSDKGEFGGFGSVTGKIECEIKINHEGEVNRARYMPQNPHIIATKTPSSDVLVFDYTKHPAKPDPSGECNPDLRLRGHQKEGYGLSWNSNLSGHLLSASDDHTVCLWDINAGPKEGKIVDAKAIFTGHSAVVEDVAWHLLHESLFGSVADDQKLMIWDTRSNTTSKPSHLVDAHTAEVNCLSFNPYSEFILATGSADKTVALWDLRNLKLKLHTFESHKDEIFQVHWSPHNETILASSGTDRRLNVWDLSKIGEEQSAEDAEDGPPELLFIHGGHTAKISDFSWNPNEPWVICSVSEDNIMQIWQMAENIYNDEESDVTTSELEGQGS
inactive: [1] -0.064 | [2] -0.007 | [3] -0.042 | [4] -0.057 | [5] 0.022 | [6] 0.047 | [8] 0.088 | [9] 0.001 | [10] 0.032 | [11] -0.005 | [12] -0.004 | [13] -0.021 | [14] -0.023 | [15] -0.028 | [16] 0.03 | [17] -0.034 | [18] 0.03 | [19] -0.003 | [20] 0.002
active: [7] -0.274

SEC62 (UniProt Q99442)
UniProt Q99442, sequence (Q99442 whole entry, looked up): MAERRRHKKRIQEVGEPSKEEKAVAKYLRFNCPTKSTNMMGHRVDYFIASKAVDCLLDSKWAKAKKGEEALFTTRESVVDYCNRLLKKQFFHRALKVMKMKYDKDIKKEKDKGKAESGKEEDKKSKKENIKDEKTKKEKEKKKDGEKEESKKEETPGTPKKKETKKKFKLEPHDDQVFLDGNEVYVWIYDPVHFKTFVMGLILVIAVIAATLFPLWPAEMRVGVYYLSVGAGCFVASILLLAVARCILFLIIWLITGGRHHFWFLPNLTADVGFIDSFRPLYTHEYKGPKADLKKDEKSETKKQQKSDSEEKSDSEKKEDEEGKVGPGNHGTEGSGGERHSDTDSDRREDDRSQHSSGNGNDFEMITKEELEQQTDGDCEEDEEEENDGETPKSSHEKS
inactive: [1] -0.024 | [2] 0.039 | [3] 0.027 | [4] 0.017 | [5] 0.011 | [6] 0 | [8] -0.12 | [9] -0.011 | [10] -0.04 | [11] 0.046 | [12] 0.07 | [13] 0.019 | [14] 0.02 | [15] 0.045 | [16] -0.012 | [17] -0.084 | [18] -0.003 | [19] -0.028 | [20] 0.004
active: [7] 0.373

RNASEH2B (UniProt Q5TBB1)
UniProt Q5TBB1, sequence (Q5TBB1 whole entry, looked up): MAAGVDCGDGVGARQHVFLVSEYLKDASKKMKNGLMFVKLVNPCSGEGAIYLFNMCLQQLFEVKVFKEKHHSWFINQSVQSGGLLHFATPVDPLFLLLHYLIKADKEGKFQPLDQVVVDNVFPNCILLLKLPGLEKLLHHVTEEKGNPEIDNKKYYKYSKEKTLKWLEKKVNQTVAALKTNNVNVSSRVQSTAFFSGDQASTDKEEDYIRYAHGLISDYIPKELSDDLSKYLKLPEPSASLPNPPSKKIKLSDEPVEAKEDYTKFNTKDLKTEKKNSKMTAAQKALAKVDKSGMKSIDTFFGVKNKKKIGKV
inactive: [1] -0.008 | [2] 0.034 | [3] -0.035 | [4] -0.056 | [5] -0.044 | [6] -0.001 | [7] 0.026 | [8] -0.101 | [9] -0.022 | [10] 0.062 | [11] 0.05 | [12] -0.046 | [13] -0.003 | [14] 0.092 | [15] -0.021 | [16] 0.035 | [18] -0.031 | [19] -0.038 | [20] -0.031
active: [17] 0.338

SERPINI1 (UniProt Q99574)
inactive: [1] 0.027 | [2] 0.008 | [3] -0.006 | [4] 0.024 | [5] -0.001 | [6] 0.03 | [7] 0.001 | [8] 0.069 | [9] 0 | [10] 0.016 | [11] -0.031 | [12] 0.015 | [13] -0.001 | [14] 0.019 | [15] -0.042 | [16] 0.02 | [17] -0.074 | [18] -0.064 | [19] 0.013 | [20] 0.048

RPS6KA1 (UniProt Q15418)
active: [11] 0.447 | [13] 0.758
inactive: [1] -0.037 | [2] -0.004 | [3] -0.006 | [4] 0.037 | [5] 0.029 | [6] 0.019 | [7] -0.004 | [8] 0.116 | [9] 0.101 | [10] 0.103 | [12] -0.194 | [14] 0.236 | [15] -0.007 | [16] -0.121 | [17] -0.002 | [18] 0.012 | [19] 0.165 | [20] -0.007

RBM8A (UniProt Q9Y5S9)
inactive: [1] -0.086 | [2] -0.045 | [3] 0.027 | [4] -0.091 | [5] -0.016 | [6] 0.047 | [7] 0.35 | [8] -0.198 | [9] -0.043 | [10] 0.047 | [11] 0.086 | [12] 0.024 | [13] -0.024 | [14] 0.017 | [15] -0.256 | [16] 0.002 | [17] -0.069 | [18] 0 | [19] -0.062 | [20] -0.024

REXO4 (UniProt Q9GZR2)
UniProt Q9GZR2, sequence (Q9GZR2 whole entry, looked up): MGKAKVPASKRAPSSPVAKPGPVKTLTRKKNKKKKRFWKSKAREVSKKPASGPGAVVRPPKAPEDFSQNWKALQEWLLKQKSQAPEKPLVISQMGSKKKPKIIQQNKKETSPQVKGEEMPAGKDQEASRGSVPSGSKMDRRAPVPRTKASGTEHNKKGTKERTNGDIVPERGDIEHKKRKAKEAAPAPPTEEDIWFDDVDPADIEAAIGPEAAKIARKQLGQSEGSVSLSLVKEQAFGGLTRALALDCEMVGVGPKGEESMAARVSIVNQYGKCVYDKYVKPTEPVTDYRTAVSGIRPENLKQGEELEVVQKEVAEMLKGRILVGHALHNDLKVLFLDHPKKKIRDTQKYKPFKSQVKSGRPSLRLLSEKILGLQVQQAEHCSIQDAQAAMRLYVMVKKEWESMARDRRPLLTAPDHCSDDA
active: [7] 0.452
inactive: [1] -0.018 | [2] 0.007 | [3] 0.088 | [4] 0.013 | [5] -0.034 | [6] 0 | [8] -0.184 | [9] -0.002 | [10] 0.013 | [11] 0.089 | [12] -0.108 | [13] 0.026 | [14] 0.013 | [15] 0.032 | [16] -0.007 | [17] 0.08 | [18] -0.008 | [19] 0.024 | [20] -0.029

RPAP1 (UniProt Q9BWH6)
UniProt Q9BWH6, sequence (Q9BWH6 whole entry, looked up): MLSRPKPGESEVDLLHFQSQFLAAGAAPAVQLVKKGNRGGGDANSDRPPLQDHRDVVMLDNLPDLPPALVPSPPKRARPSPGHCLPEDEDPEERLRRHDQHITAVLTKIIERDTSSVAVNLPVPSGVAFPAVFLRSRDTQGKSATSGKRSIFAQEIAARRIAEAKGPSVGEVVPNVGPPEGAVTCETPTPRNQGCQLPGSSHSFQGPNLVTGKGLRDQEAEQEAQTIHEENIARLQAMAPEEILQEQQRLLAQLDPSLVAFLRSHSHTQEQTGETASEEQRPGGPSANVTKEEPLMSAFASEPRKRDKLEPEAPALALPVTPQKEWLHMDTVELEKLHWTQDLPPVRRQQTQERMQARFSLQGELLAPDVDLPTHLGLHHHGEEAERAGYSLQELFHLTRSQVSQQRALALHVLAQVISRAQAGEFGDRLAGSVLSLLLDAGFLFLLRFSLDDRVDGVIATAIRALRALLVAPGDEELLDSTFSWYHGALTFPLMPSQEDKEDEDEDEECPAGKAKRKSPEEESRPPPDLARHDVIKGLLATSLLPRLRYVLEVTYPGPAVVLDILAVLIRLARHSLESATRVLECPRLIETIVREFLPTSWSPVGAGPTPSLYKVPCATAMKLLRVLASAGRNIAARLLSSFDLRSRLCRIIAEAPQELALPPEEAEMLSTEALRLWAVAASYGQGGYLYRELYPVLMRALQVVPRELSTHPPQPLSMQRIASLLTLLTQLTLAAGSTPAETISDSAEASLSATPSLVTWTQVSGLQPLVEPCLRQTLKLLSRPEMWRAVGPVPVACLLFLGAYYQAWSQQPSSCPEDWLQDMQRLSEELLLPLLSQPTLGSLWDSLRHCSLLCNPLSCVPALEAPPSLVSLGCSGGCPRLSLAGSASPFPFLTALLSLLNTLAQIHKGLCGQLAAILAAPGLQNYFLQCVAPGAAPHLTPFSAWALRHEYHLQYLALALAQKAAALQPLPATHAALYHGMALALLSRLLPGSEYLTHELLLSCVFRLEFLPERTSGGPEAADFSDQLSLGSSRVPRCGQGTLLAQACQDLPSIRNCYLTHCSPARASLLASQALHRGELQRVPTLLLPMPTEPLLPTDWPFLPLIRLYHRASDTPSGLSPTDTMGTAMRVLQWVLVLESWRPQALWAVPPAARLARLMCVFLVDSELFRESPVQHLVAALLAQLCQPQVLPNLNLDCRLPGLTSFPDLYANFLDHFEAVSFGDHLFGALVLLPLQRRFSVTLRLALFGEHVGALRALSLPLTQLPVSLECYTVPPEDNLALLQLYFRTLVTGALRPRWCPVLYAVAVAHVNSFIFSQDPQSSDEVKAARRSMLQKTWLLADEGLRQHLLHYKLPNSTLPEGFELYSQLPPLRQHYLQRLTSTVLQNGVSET
inactive: [1] -0.008 | [2] -0.012 | [3] 0.012 | [4] -0.028 | [5] -0.053 | [6] 0 | [7] -0.031 | [8] 0.008 | [9] 0.02 | [10] 0.01 | [11] -0.001 | [12] -0.077 | [13] 0.016 | [14] -0.006 | [15] 0.007 | [16] 0.019 | [17] -0.069 | [18] 0.013 | [19] 0.027 | [20] -0.007

RPS4X (UniProt P62701)
inactive: [1] 0.001 | [2] -0.014 | [3] -0.033 | [4] 0.001 | [5] -0.007 | [6] -0.025 | [8] -0.059 | [9] -0.016 | [10] -0.009 | [11] 0.039 | [12] 0.032 | [13] -0.03 | [14] -0.027 | [15] 0.029 | [16] -0.036 | [17] 0.063 | [18] 0.004 | [19] 0.002 | [20] -0.028
active: [7] 0.242

RMC1 (UniProt Q96DM3)
inactive: [1] 0.009 | [2] 0.029 | [3] 0.003 | [4] 0.028 | [5] -0.044 | [6] -0.02 | [7] 0 | [8] 0.024 | [9] 0.018 | [10] -0.015 | [11] -0.041 | [12] -0.019 | [13] 0.019 | [14] 0.049 | [15] -0.019 | [16] 0.012 | [17] -0.023 | [18] 0 | [19] -0.001 | [20] 0.005
